Assay results: PubChem BioAssay (Tox21)
Records with an inconclusive call do not appear. Entries that show only a call come without a potency. The source made the active and inactive calls. Calls come from the whole dose curve; as a rule, active = well fitted cell-killing curve with a large enough effect in the repeat runs; inconclusive = weak or mixed curves, or effect the other way; inactive = flat fitted curve, though single readings scatter.

assay: Nuclear factor erythroid 2-related factor 2/antioxidant responsive element (Nrf2/ARE) small molecule agonists: qHTS cell viability counter screen in human keratinocytes (AID 1919968); conditions: KeratinoSens HaCaT ARE cells viability, CellTiter-Fluor, 24 h; series mostly up to 92.4 µM; note: nearly all actives have a fitted effect of over 55% in size
From the text: U.S. Tox21 Program National Center for Advancing Translational Sciences [NCATS] Division of Preclinical Innovation [DPI] U.S. Environmental Protection Agency [EPA] National Institutes of Environmental Health Sciences [NIEHS] National Toxicology Program [NTP] U.S. Food and Drug Administration [FDA] Tox21 Assay Overview: Oxidative stress has been implicated in the pathogenesis of a variety of diseases ranging from cancer to neurodegeneration. The antioxidant response element (ARE) signaling pathway plays an important role in the amelioration of oxidative stress. The KeratinoSens (Givaudan, Switzerland) is an in vitro test method which quantifies luciferase induction as a measure of activation of Keap1-Nrf2-antioxidationt/electrophile response element (ARE) dependant pathway in HaCaT human keratinocytes stably transfected with a selectable plasmid. The KeratinoSens assay is a cell-based assay with a reporter cell line to detect potential skin sensitizers by their ability to induce the Nrf2/ARE-response. The activation of the report gene under culture conditions can be detected by ONE-Glo Luciferase Assay System (Promega, Madison, WI). This cell line has been used to screen the Tox21 10K compound library to identify agonists that induce oxidative stress. The cytotoxicity of the Tox21 compound library against the KS-ARE cell line was tested in parallel by measuring the cell viability using CellTiter- Fluor assay system (Promega, Madison, WI) in the same wells.
Tox21 Assay Protocol Summary: HaCaT derived cell line KeratinoSens were dispensed at 1,500 cells/5uL/well in 1536-well white wall/solid bottom plates using a Multidrop Combi (ThermoFisher Scientific, Waltham, MA) dispenser. After the assay plates were incubated at 37 C/5% CO2 for 5 h, 23 nL of compounds dissolved in DMSO, positive controls or DMSO only was transferred to the assay plate by a pintool workstation (Kalypsys, San Diego, CA). The plates were incubated at 37 C/5% CO2 for 23 h, followed by addition of 1uL/well of CellTiter-Fluor reagent into the assay plates using a Flying Reagent Dispenser (Aurora Discovery, San Diego, CA) for cell viability readout that measures cytotoxicity. After 1 h incubation at 37 C/5% CO2 the fluorescence intensity was measured using a ViewLux (PerkinElmer, Shelton, CT) plate reader.
Potency is the fitted concentration of half-maximal effect.

SMILES	Potency	activity change, negative = cytotoxicity
CCCCCCCCOc1ccccc1C(=O)Nc1ccc(C(=O)OCC[N+](C)(CC)CC)cc1	inactive	–
CC(=O)N[C@@H](CCC(N)=O)C(=O)O	inactive	–
CCN(CCC#N)c1ccc(N=Nc2ccc([N+](=O)[O-])cc2)cc1	inactive	–
CC1(C)S[C@@H]2[C@H](NC(=O)Cc3ccccc3)C(=O)N2[C@H]1C(=O)O (tested in a mixture with another compound)	inactive	–
O=Cc1cccc(Br)c1	inactive	–
NC(=O)N1c2ccccc2CC(=O)c2ccccc21	inactive	–
CC(C)(C)C1(CCc2ccc(Cl)cc2)CO1 (stereo not given)	inactive	–
O=C1C(CCS(=O)c2ccccc2)C(=O)N(c2ccccc2)N1c1ccccc1 (stereo not given)	inactive	–
Nc1cccc(S(=O)(=O)c2cccc(N)c2)c1	inactive	–
CCC(C=O)CC	inactive	–
Cc1ccnc(NS(=O)(=O)c2ccc(N)cc2)n1	inactive	–
OCCCCC(O)CO (stereo not given)	inactive	–
COC(=O)c1cc(C(=O)OC)cc(S(=O)(=O)O)c1	inactive	–
CCNC(=O)C(C)OC(=O)Nc1ccccc1 (stereo not given)	inactive	–
CCN(CC)C(=O)/C(C#N)=C/c1cc(O)c(O)c([N+](=O)[O-])c1	inactive	–
CCCCCCCCCCCCCCNCCO	26.6 µM (active)	–
CCCCCCCCCOC(=O)c1ccccc1C(=O)OCCCCCCCCC	inactive	–
CC(CCl)OC(C)CCl (stereo not given)	inactive	–
CN(C)c1ccc(C(c2ccccc2)c2ccc(N(C)C)cc2)cc1	inactive	–
Clc1ccnc(Cl)n1	inactive	–

SMILES	Potency	activity change, negative = cytotoxicity
CC/C=C(\C)C=O	inactive	–
CCCCC(CC)C(=O)OC(C)C (stereo not given)	inactive	–
CCOC(=O)[C@H](CCc1ccccc1)N[C@@H](C)C(=O)N1CCC[C@H]1C(=O)O	inactive	–
COc1ccc(/C=C/S(=O)(=O)NC(=O)c2ccc(C)cc2Cl)cc1	inactive	–
CCCCCCCCN(C)CCCCCCCC	inactive	–
COCCOC(=O)C1=C(C)NC(C)=C(C(=O)OC/C=C/c2ccccc2)C1c1cccc([N+](=O)[O-])c1 (stereo not given)	inactive	–
O=C=NCc1cccc(CN=C=O)c1	–	3.98% [at 19 µM] (inactive)
CCC(C(=O)OCCN(CC)CC)c1ccccc1 (stereo not given)	inactive	–
OCC(CO)(CO)COCC(CO)(CO)CO	inactive	–
O=C1Nc2cc(Cl)ccc2Oc2ccccc21	inactive	–
C1COC(NC(C2CC2)C2CC2)=N1	inactive	–
CCC(C)(C)C(=O)O	inactive	–
C=Cc1ccccc1C=C	inactive	–
OC1CCCc2ccccc21 (stereo not given)	inactive	–
Cc1c(C)c([N+](=O)[O-])c(C(C)(C)C)c([N+](=O)[O-])c1C	inactive	–
CC(C)(C)C(=O)O	inactive	–
O=C1c2ccccc2C(=O)N1CO	inactive	–
Cc1cccc(CN2CCN(C(c3ccccc3)c3ccc(Cl)cc3)CC2)c1 (stereo not given)	18.8 µM (active)	–
CCC=CC#N	inactive	–
O=Cc1ccc(F)c(Br)c1	inactive	–
